High-throughput results as filed in PubChem BioAssay.
HT1080 IDH1KD tx – HT-1080 IDH1 knockdown cell toxicity (counter line); HT-1080 IDH1 knockdown viability, ATP luminescence, 48 h; Potency, µM (doses to about 46.1 µM), inactives show top-dose activity, negative = toxicity, hits mostly cytotoxic; 2% of 360,000 active; AID 686971;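 also: potency is read from the fitted curve at half-maximal effect; 0% = DMSO wells and -100% = cell-free medium wells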
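Using the IDH1-knockdown HT-1080 line run in the same batch and compound series as the NT line, viability after 48 h at 37 °C was determined by CellTiter-Glo luminescence and expressed as % activity.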
HT1080NT lethal – kills 2HG-producing HT-1080-NT fibrosarcoma cells | 1.6% of 360,000 active | Potency, µM (doses to about 46.1 µM), for inactives: at the top dose activity, negative = less viability, hits mostly cytotoxic | HT-1080-NT fibrosarcoma viability, CellTiter-Glo ATP luminescence, 48 h;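 also: NT is the 2HG producing partner of a matched IDH1 knockdown line; potency is read from the fitted curve at half-maximal effect; 0% = DMSO-treated cells and -100% = media-only wells without cells; nearly all actives have a fitted effect of over 55% in size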
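750 cells/well, RPMI + 5% FBS; 2 h settle, compound pin-transfer, 48 h at 37 degrees C. CellTiter-Glo 10 min RT, luminescence. Normalized to DMSO and media-only wells.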
TDP1 cell CPT – growth inhibition of DT40 Tdp1-/-;hTDP1 cells with camptothecin (screen for TDP1 inhibitors) | Potency, µM (top dose mostly 46.2 µM), for inactives: at the top dose activity change, negative = growth inhibition, usual class: inhibitors | AID 686979 | chicken DT40 Tdp1-/-;hTDP1 cells + 20 nM CPT, ATP luminescence, 48 h | 12% of 420,000 active; also: potency is read from the fitted curve at half-maximal effect; nearly all actives have a fitted effect of over 55% in size
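Chicken DT40 Tdp1-/- cells complemented with human TDP1, 400 cells/well, exposed to compounds plus 20 nM camptothecin for at least 48 h at 37 C; viability read as ATP content by CellTiter-Glo luminescence.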
IL-1B inflam inh – inflammasome signaling inhibition, IL-1 beta readout; THP-1 LPS/ATP IL-1B secretion, AlphaLISA, 16 h; stronger effect = lower value; activity change, % at 57.5 µM; AID 743279; 4.7% of 360,000 active; in the data active = activity change below about -50%; inconclusive = mostly about -30% to -49%
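Secreted IL-1B measured by AlphaLISA bead assay after 16 h compound exposure of THP-1 cells; compounds (final up to 57.5 uM) added 1 h before LPS (250 ng/mL) and ATP (1.25 mM) stimulation; lower signal means less secretion.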
DT40 TDP1 no CPT – qHTS for Inhibitors of human tyrosyl-DNA phosphodiesterase 1 (TDP1): qHTS in cells in absence of CPT | DT40 Tdp1-/- hTDP1 cells, no CPT, ATP luminescence, 48 h | 15% of 420,000 active | Potency, µM (highest dose often 46.2 µM), for inactives: at the top dose activity change, negative = growth inhibition, usual class: inhibitors; also: potency is read from the fitted curve at half-maximal effect; nearly all actives have a fitted effect of over 55% in size
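Growth kinetics read by CellTiter-Glo luminescence after ≥48 hr at 37 °C. Cells: DT40 Tdp1-/- stably carrying human TDP1, 400 per well, compound exposure in the absence of CPT (DMSO vehicle).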
* = called active by the depositor; i = inactive; ? = inconclusive; . = no result shown; [ ] = another dose, or the depositor's remark. Shown are actives, neighbours in structure and some others; about 19% of the full set was active somewhere. Unless noted, calls follow the shape of the dose curve; as a rule, active = well fitted curve in the direction sought with a large enough effect; inconclusive = small, poorly fitted or top-dose-only effect, or another doubt; inactive = no such curve, though single readings can be large; an effect the other way counts as inactive or inconclusive. Unless noted, % is scaled to controls: 0 for no effect and ±100 for the full control effect.

SMILES	HT1080 IDH1KD tx	HT1080NT lethal	TDP1 cell CPT	IL-1B inflam inh	DT40 TDP1 no CPT
O=S(=O)(c1ccc(Br)cc1)N1CCn2cccc2C1c1ccc(Br)cc1 (stereo unspecified)	.	.	?	.	16.4µM*
Cc1cc(C(=O)Nc2ccccc2N2CCOCC2)no1	1.2%	3.3%[9.24 µM]	-4.0%	-1.1	4.2%
COC(=O)c1ccc([C@H]2CC(=O)O2)cc1	-13.7%	-13.0%	?	-95.6*	?
COc1ccc(/C=N/NC(=O)c2cccnc2)cc1CSc1nc2ccccc2s1	?	?	3.66µM*	6.7	2.91µM*
CCN(CC)c1cc2c(c3c1ccn3C)C1CCC2C1 (stereo unspecified)	0.6%	6.3%	25.9µM*	21.3	?
COc1ccc(-c2cc(C(=O)Nc3ccc(S(=O)(=O)Nc4onc(C)c4C)cc3)c3ccccc3n2)cc1OC	6.5%	-3.1%	8.5%	9.5	-4.5%
O=C1NC(c2ccc3c(c2)OCO3)Oc2ccccc21 (stereo unspecified)	-7.5%	4.3%	-7.1%	-16.6	-6.8%
COc1ccc(N2CCN(C(=O)CSc3ccc([N+](=O)[O-])cc3)CC2)cc1	-3.2%	12.7%	?	-9.8	23.1µM*
CCOC(=O)c1sc2nc(C)nc(SCC(=O)N(C)C3CCS(=O)(=O)C3)c2c1C (stereo unspecified)	7.1%	5.8%	?	4.9	2.3%
CCc1c(C(=O)N2CCN(c3ccccc3F)CC2)[nH]c(C)c1C(C)=O	-14.2%	-9.7%	-25.8%	17.8	?
CCOC(=O)c1c(-c2ccc(C)o2)csc1NC(=O)COC(=O)c1cccs1	-10.1%	-4.0%	?	-5.2	18.4µM*
CCOC(=O)c1sc(Nc2ccc(F)cc2)nc1C	-2.4%	-13.3%	?	-20.7	?
Cc1ccc(-c2nnc(NC(=O)c3ccc([N+](=O)[O-])o3)o2)c(C)c1	?	?	16.4µM*	?	13µM*
COCC(=O)N1CCC(Oc2ccc(C(=O)NCCCC3CCCC3)cc2)CC1	-14.1%	-17.1%	13µM*	i	18.4µM*
CCCN1C(=O)/C(=C/c2ccco2)SC1=Nc1ccc(OC)cc1	-0.5%	2.4%	-23.0%	-13.5	?
O=[N+]([O-])c1ccc(N/N=C2/CCCCC2c2ccccn2)cc1 (stereo unspecified)	0.92µM*	14.3%	-26.8%	-13.8	-25.0%
OCCOCCn1c(C(CO)Nc2nc(-c3ccc(Cl)cc3)cs2)nc2ccccc21 (stereo unspecified)	-20.3%	-19.8%	29.1µM*	?	18.4µM*
Cc1ccc(NC(=O)CN2C(=O)NC(C)(C)C2=O)cc1S(=O)(=O)N1CCCCCC1	3.0%	4.3%	-8.9%	1.3	-12.7%
CCCS(=O)(=O)NC(=O)C1(C)CCCN(C(=O)c2cccc(C)c2C)C1 (stereo unspecified)	16.3%	?	-7.3%	28.4	-10.5%
O=c1[nH]c(CSc2cccc[n+]2[O-])nc2ccccc12	-0.1%	0.0%	10.3µM*	62.9	?
O=C(c1nc(-c2ccc(Cl)cc2)n2c1CCCCC2)N1CCN(c2ccccc2F)CC1	.	.	?	.	16.4µM*
CC(=O)Nc1ccc(NC(=O)c2cc(-c3cc(F)ccc3OCC3CCCO3)n[nH]2)cc1 (stereo unspecified)	?	9.1%	?	-18.5	?
CCSC1OC(C(COC(C)=O)OC(C)=O)C(OC(C)=O)C1NC(C)=S (stereo unspecified)	25.4%	7.0%	18.2%	14.5	3.9%
O=C1/C(=C/c2ccncc2)Oc2cc(OS(=O)(=O)c3ccccc3)ccc21	?	?	?	180.5	11.6µM*
Cc1ccc(CCNc2nc3c(S(=O)(=O)c4ccc(C)cc4)nnn3c3ccsc23)cc1	.	.	-15.7%	.	-26.0%
SMILES	HT1080 IDH1KD tx	HT1080NT lethal	TDP1 cell CPT	IL-1B inflam inh	DT40 TDP1 no CPT
CCCCn1c(CCl)nc2cc(S(=O)(=O)N3CCOCC3)ccc21	?	-9.6%	4.61µM*	.	6.51µM*
COc1cc(CNC(=O)Nc2nc(C(N)CCc3ccccc3)cs2)cc(OC)c1OC (stereo unspecified)	?	?	?	-54.0*	?
CCCCc1cc(=O)oc2cc(C)c3c(C)coc3c12	.	.	14.6µM*	.	?
CCC(C(=O)NCCc1ccc(S(N)(=O)=O)cc1)c1ccccc1 (stereo unspecified)	15.1%	21.3%	-0.2%	-7.9	-13.7%
O=C(c1ccc(Cl)cc1)N1CCN(c2ccc(F)cc2)CC1	12.6%	-1.6%	?	-27.8	?
C#CCOCCOCCOCCNc1nc(N2CCN(C(=O)C([C@@H](C)CC)n3cc(C(N)CO)nn3)CC2)nc(N2CCN(C(=O)C([C@@H](C)CC)n3cc(C(N)COC(=O)C(F)(F)F)nn3)CC2)n1 (stereo partly specified)	13.1%	11.6%	-4.7%	4.6	0.3%
Cc1ccc(SCCN2CCC(C(C)(C)C)CCC2=O)cc1 (stereo unspecified)	0.3%	-7.7%	9.2µM*	1.2	?
Clc1ccc(CON/C=N/c2ncnc3sccc23)c(Cl)c1	-7.9%	-15.6%	13µM*	?	10.3µM*
CCn1cc(CNC(=O)c2cc(-c3ccc(C)cc3)nc3ccc(Br)cc23)c(C)n1	.	.	6.51µM*	.	13µM*
CCN(c1ccccc1)S(=O)(=O)c1ccc(OC)c(NC(=O)CN2C(=O)NC(C)(C)C2=O)c1	7.7%	0.6%	-13.9%	-4.5	-0.5%
Cc1ccccc1NC(=O)CCCSc1nc2ccccc2s1	1.0%	-3.6%	?	5.8	?
O=C(c1ccc(NC(=S)NCc2ccc(Cl)cc2)cc1)N1CCCCC1	2.1%	3.7%	?	7.2	23.1µM*
COc1ccc2nc3cc(Cl)ccc3c(Nc3ccc(O)c(CN4CCN(C)CC4)c3)c2c1	16.4µM*	?	1.84µM*	-113.7*	1.46µM*
O=C(Nc1ccc(Br)cc1)c1cc(-c2ccc3c(c2)OCO3)on1	10.3%	?	2.3%	0.0	0.6%
Cc1ccc(NC(=O)c2cc([N+](=O)[O-])ccc2NCc2cccnc2)cc1Cl	?	?	?	-54.2*	?
CNC(=O)C1CCC(Cn2c(=O)[nH]c3ccsc3c2=O)CC1 (stereo unspecified)	.	.	-1.7%	.	0.9%
COc1ccc(N(Cc2ccccc2)C(=O)OC(C)(C)C)c(C(=O)N(C)OC)c1	2.5%	-0.9%	?	-9.4	?
COc1cc(Cl)c(C)cc1NC(=O)CSCC#N	-28.9%	10µM*	-21.5%	23.1	-4.8%
CCCCC(=O)NC(=S)NNC(=O)CCc1ccccc1	-1.9%	3.0%	20.6µM*	174.3	20.6µM*
